# AmpC no deterg = AmpC beta-lactamase inhibition without detergent | AmpC nitrocefin hydrolysis, absorbance 480 nm, 0.0001% Triton | Potency, µM (top dose mostly 57.1 µM), inactives show top-dose activity change, negative = inhibition, hits mostly inhibitors | hit rate 0.52% among 330,000 | AID 485341;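 note: potency is the fitted concentration of half-maximal effect; plate controls were no compound for no effect and no enzyme for full effect; nearly all actives have a fitted effect of over 20% in size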
# Target sequence (P00811 whole entry, looked up): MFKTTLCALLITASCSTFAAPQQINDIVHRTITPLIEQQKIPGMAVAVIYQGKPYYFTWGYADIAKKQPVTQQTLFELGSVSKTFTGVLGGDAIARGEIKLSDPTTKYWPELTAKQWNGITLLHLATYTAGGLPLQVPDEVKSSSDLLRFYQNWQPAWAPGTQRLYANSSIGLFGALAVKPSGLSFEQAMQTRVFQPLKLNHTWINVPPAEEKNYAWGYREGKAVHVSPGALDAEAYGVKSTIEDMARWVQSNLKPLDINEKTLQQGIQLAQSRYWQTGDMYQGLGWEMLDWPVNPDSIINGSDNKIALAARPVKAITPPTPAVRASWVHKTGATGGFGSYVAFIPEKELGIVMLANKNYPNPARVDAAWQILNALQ
#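 20 mM phosphate pH 7.0 + 0.01% (detergent screen) or 0.0001% Triton X-100; 5.3 nM AmpC reagent; cpd preinc 15 min RT; nitrocefin (800 uM stock) to start; A480 q20 s × 4 min; Activity was normalised to no-enzyme and no-compound control wells.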
# NS1 function inh = blocks influenza NS1 protein function. Potency, µM (series often up to 46.1 µM), without a hit: at the top dose activity, positive = more growth. hit rate 0.4% among 270,000. AID 2326; calls by dose curve; note: potency is the fitted concentration of half-maximal effect; actives are rising curves; nearly all actives have a fitted effect of over 50% in size
#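 Read-out: OD600 growth recovery of NS1-expressing budding yeast. Cells grown overnight at 30C in -URA glucose medium, washed, resuspended and diluted 1:100 in 2% galactose assay medium, pH 6.0. Same strain lacking NS1 served as positive control.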
# AmpC inh detg = inhibitors of E. coli AmpC beta-lactamase with detergent | P00811 | AmpC hydrolysis of nitrocefin, absorbance 480 nm, 0.01% Triton | hit rate 0.041% among 370,000 | Potency, µM (top dose mostly 114 µM), inactives show at the top dose activity change, negative = inhibition, most hits filed as inhibitors;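 note: potency is the fitted concentration of half-maximal effect; 0% = no-compound wells and -100% = no-enzyme wells; nearly all actives have a fitted effect of over 25% in size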
#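 20 mM phosphate pH 7.0 + 0.01% (detergent screen) or 0.0001% Triton X-100; 5.3 nM AmpC reagent; cpd preinc 15 min RT; nitrocefin (800 uM stock) to start; A480 q20 s × 4 min; Activity was normalised to no-enzyme and no-compound control wells.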
# Shiga inhibitor = Shiga toxin inhibition; Vero cells, Shiga toxin protein synthesis inhibition reporter; inhibition, % at 38.7 µM; hit rate 9.2% among 290,000; AID 2315; in the data active = inhibition mostly above about 28%, no sharp cut-off; inactive = mostly below about 43%; note: 0% is about no effect
# Cycloheximide cs = affects cycloheximide protein synthesis inhibition readout, counter-screen; cell reporter, cycloheximide protein synthesis inhibition counterscreen; max response, %; hit rate 12% among 300,000; in the data active = max response mostly above about 13%, no sharp cut-off; inactive = mostly below about 14%; note: read at 38.3 µM for the half of the compounds with a filed dose; 0% is about no effect
# Starred values were filed as active, the others as inactive; ? = inconclusive; . = no result shown; + = active, no number. The sample as a whole holds a higher share of hits than the screen did. Unless noted, calls come from the whole dose curve; as a rule, active = well fitted curve in the direction sought with a large enough effect; inconclusive = small, poorly fitted or top-dose-only effect, or another doubt; inactive = no such curve, though single readings can be large; an effect the other way counts as inactive or inconclusive.
SMILES,AmpC no deterg,NS1 function inh,AmpC inh detg,Shiga inhibitor,Cycloheximide cs
Cc1ccc(C(=O)NCc2ccccn2)cc1NC1=NC2CS(=O)(=O)CC2S1 (stereo not drawn),-1.7%,-3.5%,-0.2%,1.0,-1.6
O=C(Nc1ccc(S(=O)(=O)N2CCCCCC2)cc1)c1[nH]ncc1[N+](=O)[O-],-44.4%,5.6%,2.9%,55.9*,27.8*
COc1ccc(C(=O)CCC(C)(C)[N+](=O)[O-])cc1,-13.1%,.,?,31.0,32.3*
Cc1ccccc1C(=O)Nc1cccc(-c2cn3cccnc3n2)c1,.,.,2.2%,.,.
COc1ccc(CNC(=O)Cn2c(SCC(=O)Nc3ccc(C)c(C)c3)nc3ccccc32)cc1,.,.,0.0%,.,.
CCN=C1NN=C(c2cc(C)n(CCc3ccccc3)c2C)CS1,-13.2%,.,?,62.2*,32.1*
CCN(Cc1ccncc1)C(=O)c1cc(COc2ccc(OC)cc2Cl)on1,112.2%,-16.9%,-6.2%,99.5*,42.5*
Cc1nonc1OCCN1CCN(c2ccc([N+](=O)[O-])cc2)CC1,8.5%,1.7%,0.1%,19.0,19.6*
O=C(COC(=O)c1ccco1)c1ccccc1,-5.8%,-15.3%,-1.2%,111.5*,47.8*
Cc1cccc(CC2CC(=O)N(c3nc4ccccc4s3)C2=O)c1 (stereo not drawn),-13.6%,-2.6%,4.1%,-6.7,-1.5
Nc1nc(SCc2ccc(Cl)c(Cl)c2)n[nH]1,-10.5%,-38.3%,-15.2%,54.3,8.2
CCS(=O)(=O)c1ncc(Cl)c(C(=O)N(Cc2ccccc2)Cc2ccco2)n1,.,.,-1.9%,.,.
CC(=O)Oc1oc(-c2ccccc2)nc1/C=N/c1ccccn1,-26.8%,-38.2%,7.0%,87.4*,47.5*
CCN(CC1CCCO1)C(=O)c1cc(COc2ccc(OC)cc2Cl)on1 (stereo not drawn),65.0%,-5.7%,-10.9%,13.7,15.7*
CCc1nonc1NC(=O)c1oc2ccc(C)cc2c1C,-4.2%,0.1%,2.7%,45.5*,36.1*
Cc1ccc(CCNC(=O)c2cc3cc(S(=O)(=O)N4CCCCC4)ccc3n2C)cc1,.,.,7.0%,.,.
O=C1N=C(N2C=CC(=C3C=CNC=C3)C=C2)/C(=C/N=NC(=O)c2ccccc2)S1,1.0%,-9.3%,-14.3%,29.7,-2.2
CCOC(=O)N/N=C/c1c(C)nn(-c2cccc(C(F)(F)F)c2)c1Cl,46.5%,-3.1%,-14.2%,35.0,12.8*
CCC1CCCCN1C(=O)CSc1n[nH]c(-c2ccccc2Cl)n1 (stereo not drawn),.,.,23.6%,.,.
O=C(NC(=S)Nc1ccc(O)cc1)c1ccccc1Cl,-22.7%,5.6%,-0.6%,48.0,34.4*
Brc1cccc(Cn2c(-c3cncs3)nc3ccccc32)c1,-22.8%,-4.9%,-7.3%,32.0*,12.4
CCOc1ccc(C(=O)N(Cc2cc(OC)c(OC)c(OC)c2)c2ccccn2)cc1,.,.,21.2%,.,.
C/C(=C\c1ccc(F)cc1)C(=O)c1c(C)cc(C)[nH]c1=O,0.4%,2.7%,1.5%,-9.8,-1.9
O=C(CSc1ncnc2sc3c(c12)CCCC3)c1ccco1,-18.6%,-14.1%,-12.7%,156.3*,68.3*
CC1CCc2sc(C(=O)N/N=C/c3ccc(O)cc3)cc2C1 (stereo not drawn),-56.8%,-7.3%,6.1%,53.9*,44.6*
SMILES,AmpC no deterg,NS1 function inh,AmpC inh detg,Shiga inhibitor,Cycloheximide cs
CC(C)c1ccc(C2N3CCCN23)cc1 (stereo not drawn),-2.5%,-17.7%,?,25.5,8.2
COc1ccccc1C(=O)COC(=O)c1cc(=O)[nH]c2ccccc12,-10.5%,.,?,.,.
O=C1NC(=O)N(Cc2ccccc2)C(=O)/C1=C\C=C\c1ccco1,-29.7%,.,3.0%,37.1,29.7*
Cc1cc2[nH]c(=O)cc(-c3ccccc3)n2n1,-21.2%,46.9%,-3.4%,47.2,16.6*
CCN(CC)C(=O)[C@H]1C[C@H](CC(=O)NC(C)(C)C)C(=O)N2CCc3c([nH]c4cc(CCC(=O)N(C)C)ccc34)[C@]12C,130.3%,.,.,.,.
Clc1cnc2nc(SC/C=C/c3ccccc3)[nH]c2c1,-27.2%,5.8%,2.7%,-1.4,1.4
COCCn1c(C)cc(C2=NNC(=Nc3ccccc3)SC2)c1C,11.0%,13.9%,-11.9%,34.3,23.4*
O=C(c1ccc2c(c1)N(Cc1ccc(Cl)cc1)C(=O)c1ccccc1S2(=O)=O)N1CCc2ccccc21,.,.,22.0%,.,.
CC(C)CNC(=S)NC(=O)c1ccccc1Cl,-8.5%,10.2%,-2.3%,43.5*,39.6*
O=C(CN1C(=O)NC2(CCc3ccccc32)C1=O)c1ccc2c(c1)OCCO2 (stereo not drawn),-39.8%,-5.1%,?,69.9*,22.6
O=C(NCCc1ccccc1)c1cccc(N2CCCC2=O)c1,-13.3%,9.3%,-7.6%,30.3*,33.2*
C=C(C)CN=C1NN=C(c2cc(C)n(-c3ccc(C)cc3)c2C)CS1,-28.2%,19.3%,-8.0%,-1.5,4.9
COc1ccc(CCN(C)C(=O)CSc2nc3ncc(Cl)cc3[nH]2)cc1OC,-43.1%,1.3%,1.8%,-3.0,-1.8
Cc1nc2sc3c(c2c2nnc(SCC(=O)NCc4ccco4)n12)CCCC3,114.6%,-5.0%,-13.6%,+,27.6*
COC(=O)/C(=C1/Oc2cc3c(cc2S1)OCO3)C(F)(F)F,-9.7%,6.2%,-5.0%,-0.5,1.4
Fc1cc(Cl)c(OCc2noc(-c3ccsc3)n2)c(Cl)c1,-34.8%,4.3%,4.7%,35.0*,21.2*
Cc1nc2cccnc2n1C1CCN(S(C)(=O)=O)CC1,.,.,1.0%,.,.
CN(C)C(=O)COC(=O)/C=C/c1ccccc1[N+](=O)[O-],-11.8%,-2.9%,?,45.0,-1.2
CCCN1CCc2c(sc(NC(=O)Cc3ccc(F)cc3)c2C(N)=O)C1,-11.4%,-9.0%,?,-4.8,0.7
CCOC(=O)C1CCCN(C(=O)c2ccc(Cl)cc2)C1 (stereo not drawn),-5.0%,4.3%,-0.2%,-8.1,-1.9
CCOC(=O)[C@@H]1[C@H]2COc3cc(OC)ccc3[C@@H]2N2C(=O)N(c3ccc(Cl)cc3)C(=O)[C@@]12C,39.5%,-42.3%,-10.1%,29.4*,15.7*
COc1ccc(OC)c(NC(=O)C2CCN(S(=O)(=O)c3ccc4c(c3)CC(C)N4C(C)=O)CC2)c1 (stereo not drawn),119.2%,12.5%,-7.3%,9.1,-1.7
COc1ccc(C(=O)N2CCCC(Nc3ccc(C)c(C)c3)C2)cc1F (stereo not drawn),-3.4%,-17.9%,-10.9%,47.2,29.6*
Cc1ccc(S(=O)(=O)N2CCC(c3ccncc3)CC2)c(C)c1,.,.,5.2%,.,.
O=C(Nc1ccc(N2CCCC2)c(Cl)c1)c1ccc([N+](=O)[O-])o1,-7.0%,.,4.6%,+,89.9*
c1ccc(-c2ncc3c(ccc4ccccc43)n2)cc1,-10.9%,0.2%,?,73.8*,58.1*
Nc1nc(SCc2ccccc2)n[nH]1,-26.8%,2.4%,-4.0%,19.3,11.3*
Cc1nn(Cc2ccccc2)c(Cl)c1/C=N/NC(=O)CNc1cccc(C(F)(F)F)c1,-22.9%,17.6%,1.2%,-7.3,-1.2
O=C1CCCN1CCC(=O)N1CCCC(Nc2ccc(F)c(F)c2)C1 (stereo not drawn),-4.7%,1.2%,6.3%,32.7*,12.9
CCOC(=O)c1cccc(NC(=O)Nc2c(C)n(C)n(-c3ccccc3)c2=O)c1,.,.,5.6%,.,.
